The source made the active and inactive calls.

Assay [1] relates to Plasmodium falciparum Sir2 (PF13_0152, Sir2A). As to the kind of experiment: Plasmodium falciparum Sir2A binding compounds – biochemical, small-molecule microarray, 635 nm fluorescence, primary screen (AID 1098).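 Note: score merges spot fluorescence intensity with its signal-to-noise ratio.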 The conditions noted are these: fluorescence 635 nm, higher = more signal.
The nature of assay [2]: probe aDKK1 binding to arrayed compounds – biochemical, biotinylated probe, 635/667 nm fluorescence, primary screen (AID 1099).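 Note: score merges 667nm spot fluorescence with signal to noise across triplicate slides.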 The conditions noted are these: small-molecule microarray, higher = more signal.
Assay [3] can be described thus: probe aCHRDL2 binding to arrayed compounds – biochemical, biotinylated probe, 635/667 nm fluorescence, primary screen (AID 1100). The conditions noted are these: small-molecule microarray, higher = more signal.
Assay [4] can be described thus: change in splice reporter luminescence, either direction, cell-based, HEK293, spliceosome inhibition project, primary screen (AID 1101).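 Note: HEK293 cells carrying a splicing-competent luciferase reporter gene; test concentration not given here.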 The conditions noted are these: HEK293 splicing luciferase reporter, 24 h, higher = more signal, called active from +8 up or from −8 down.
The target of assay [5] is Fibroblast growth factor 10 (Homo sapiens) (UniProt O15520). As to the kind of experiment: compounds binding fibroblast growth factor 10 – biochemical, small-molecule microarray, 635 nm fluorescence, primary screen (AID 1102). The conditions noted are these: FGF10 binding, fluorescence 635 nm, higher = more signal.
Fibroblast growth factor 10 (Homo sapiens), sequence (O15520 whole entry, looked up): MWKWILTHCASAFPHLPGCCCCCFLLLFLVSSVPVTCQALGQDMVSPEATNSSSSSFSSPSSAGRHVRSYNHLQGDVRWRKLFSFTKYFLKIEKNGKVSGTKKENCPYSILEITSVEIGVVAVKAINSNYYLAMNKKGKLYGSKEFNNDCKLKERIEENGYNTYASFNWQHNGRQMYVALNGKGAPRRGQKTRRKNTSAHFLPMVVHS
The test system of assay [6] is glycogen synthase kinase-3 (GSK3A per assay name; protocol says GSK3B). As to the kind of experiment: compounds binding glycogen synthase kinase-3 – biochemical, small-molecule microarray, 635 nm fluorescence, GSK3A, primary screen (AID 1103). Note: the record names both GSK3A and GSK3B. The conditions noted are these: fluorescence 635 nm, higher = more signal.
The target in assay [7] is Epidermal growth factor receptor (Homo sapiens) (UniProt P00533). As to the kind of experiment: compounds binding epidermal growth factor receptor – biochemical, small-molecule microarray, 635 nm fluorescence, primary screen (AID 1104).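 Note: score merges 667 nm emission intensity with spot signal to noise over triplicate slides.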 The conditions noted are these: EGFR binding, higher = more signal.
Epidermal growth factor receptor (Homo sapiens), sequence (P00533 whole entry, looked up): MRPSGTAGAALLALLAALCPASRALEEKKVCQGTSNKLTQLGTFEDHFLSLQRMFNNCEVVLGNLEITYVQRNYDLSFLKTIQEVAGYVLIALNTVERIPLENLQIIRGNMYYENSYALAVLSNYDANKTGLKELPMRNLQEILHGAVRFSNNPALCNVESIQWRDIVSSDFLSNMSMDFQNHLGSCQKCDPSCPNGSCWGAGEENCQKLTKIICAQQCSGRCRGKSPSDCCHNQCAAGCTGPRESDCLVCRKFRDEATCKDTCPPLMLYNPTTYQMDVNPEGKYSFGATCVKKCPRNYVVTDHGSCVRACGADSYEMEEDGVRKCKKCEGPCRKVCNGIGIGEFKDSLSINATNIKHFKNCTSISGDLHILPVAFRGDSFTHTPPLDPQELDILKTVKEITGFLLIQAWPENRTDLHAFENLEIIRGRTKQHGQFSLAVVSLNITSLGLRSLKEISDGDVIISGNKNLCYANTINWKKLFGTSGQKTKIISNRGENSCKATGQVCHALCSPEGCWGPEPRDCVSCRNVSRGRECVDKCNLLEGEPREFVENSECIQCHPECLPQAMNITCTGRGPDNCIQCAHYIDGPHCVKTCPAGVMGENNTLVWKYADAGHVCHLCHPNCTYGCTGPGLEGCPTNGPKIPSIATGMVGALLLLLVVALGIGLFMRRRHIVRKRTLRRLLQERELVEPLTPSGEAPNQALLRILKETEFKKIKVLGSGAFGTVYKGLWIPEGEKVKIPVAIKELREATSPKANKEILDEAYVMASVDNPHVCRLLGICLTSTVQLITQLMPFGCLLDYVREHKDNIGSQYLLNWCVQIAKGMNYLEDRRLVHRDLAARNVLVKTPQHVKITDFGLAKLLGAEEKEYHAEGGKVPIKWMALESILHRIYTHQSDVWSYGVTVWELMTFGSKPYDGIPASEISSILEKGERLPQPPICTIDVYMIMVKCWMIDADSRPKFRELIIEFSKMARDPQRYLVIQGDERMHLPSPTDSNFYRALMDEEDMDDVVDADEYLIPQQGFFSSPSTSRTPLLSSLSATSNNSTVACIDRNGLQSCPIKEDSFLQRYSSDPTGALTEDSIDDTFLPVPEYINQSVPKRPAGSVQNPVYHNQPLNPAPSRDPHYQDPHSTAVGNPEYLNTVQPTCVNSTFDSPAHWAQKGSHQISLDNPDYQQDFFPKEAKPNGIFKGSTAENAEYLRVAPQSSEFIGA
In assay [8] the target is Follistatin-related protein 3 (Homo sapiens) (UniProt O95633). The assay can be described thus: compounds binding follistatin-related protein 3 – biochemical, small-molecule microarray, 635 nm fluorescence, primary screen (AID 1105).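 Note: score merges emission near 667 nm and signal to noise per printed spot across three slides.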 The conditions noted are these: FSTL3 binding, higher = more signal.
Follistatin-related protein 3 (Homo sapiens), sequence (O95633 whole entry, looked up): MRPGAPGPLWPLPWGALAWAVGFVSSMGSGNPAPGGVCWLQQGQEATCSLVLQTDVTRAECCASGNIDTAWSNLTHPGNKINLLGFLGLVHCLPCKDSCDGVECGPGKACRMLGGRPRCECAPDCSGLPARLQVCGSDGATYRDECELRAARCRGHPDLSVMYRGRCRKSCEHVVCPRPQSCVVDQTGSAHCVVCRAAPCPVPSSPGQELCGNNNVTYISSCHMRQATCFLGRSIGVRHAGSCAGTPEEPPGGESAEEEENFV
In assay [9] the target is Dickkopf-related protein 1 (Homo sapiens) (UniProt O94907). As to the kind of experiment: small molecules binding DKK1 protein – biochemical, small-molecule microarray, 635 nm fluorescence scan, primary screen (AID 1106).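 Note: score merges emission near 667 nm with signal to noise over three replicate slides.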 The conditions noted are these: higher = more signal.
Dickkopf-related protein 1 (Homo sapiens), sequence (O94907 whole entry, looked up): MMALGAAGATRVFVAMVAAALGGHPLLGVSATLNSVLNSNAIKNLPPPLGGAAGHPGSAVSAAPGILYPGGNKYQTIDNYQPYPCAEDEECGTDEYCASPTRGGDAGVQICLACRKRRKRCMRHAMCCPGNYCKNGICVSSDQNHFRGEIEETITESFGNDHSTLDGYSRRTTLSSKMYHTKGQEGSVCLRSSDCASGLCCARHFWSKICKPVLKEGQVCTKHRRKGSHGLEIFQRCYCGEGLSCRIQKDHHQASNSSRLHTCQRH
In assay [10] the test system is Inhibin beta A chain (activin A). As to the kind of experiment: small molecules binding activin A – biochemical, small-molecule microarray, 635 nm fluorescence scan, primary screen (AID 1107).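 Note: mouse activin A protein probed at 4.33 µg/mL on printed slides; score merges bound-protein fluorescence near 667 nm with spot signal-to-noise.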 The conditions noted are these: INHBA, higher = more signal.
For assay [11], the system named is Human papillomavirus type 1a protein E7 (residues 44-93). As to the kind of experiment: small molecules binding HPV E7 44-93 – biochemical, small-molecule microarray, residues 44-93, 635 nm fluorescence, primary screen (AID 1108).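 Note: E7 fragment applied at 1 µg/mL in TBST for 1 h at 4 C; score combines spot fluorescence with its signal to noise ratio.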 The conditions noted are these: fluorescence 635 nm, higher = more signal.
Assay [12] in a line: hepatitis C replication reporter changes, two-sided – Huh7 cells, luciferase reporter, HCV replication inhibitor project, primary screen (AID 1109).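 Note: huh7 hepatoma cells harbouring a luciferase neomycin HCV replicon reporter; luciferase luminescence as measure of HCV replicon replication; test concentration not given here.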 The conditions noted are these: Huh7 HCV replicon luciferase reporter, 48 h; higher = more signal.
The target of assay [13] is Left-right determination factor 2 (Homo sapiens) (UniProt O00292). As to the kind of experiment: small molecules binding LEFTY2 protein – biochemical, small-molecule microarray, 635 nm fluorescence scan, primary screen (AID 1110). The conditions noted are these: higher = more signal.
Left-right determination factor 2 (Homo sapiens), sequence (O00292 whole entry, looked up): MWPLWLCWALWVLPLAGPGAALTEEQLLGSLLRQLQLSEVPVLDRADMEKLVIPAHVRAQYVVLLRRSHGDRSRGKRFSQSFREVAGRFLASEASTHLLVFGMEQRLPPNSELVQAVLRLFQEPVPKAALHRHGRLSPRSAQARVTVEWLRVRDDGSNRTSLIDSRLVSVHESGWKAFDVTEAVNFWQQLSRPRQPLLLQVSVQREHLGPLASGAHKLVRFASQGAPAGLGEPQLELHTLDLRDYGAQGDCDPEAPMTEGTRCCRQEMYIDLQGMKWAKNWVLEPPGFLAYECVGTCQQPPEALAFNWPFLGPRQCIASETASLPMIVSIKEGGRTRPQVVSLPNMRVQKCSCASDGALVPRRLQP
Assay [14] deals with Calmodulin-1 (Homo sapiens) (UniProt P0DP23). As to the kind of experiment: small molecules binding calmodulin-1 with EGTA – biochemical, small-molecule microarray, Cy5-labelled CALM1, profiling panel (AID 1111).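 Note: labelled calmodulin applied in Tris saline Tween buffer holding calcium plus EGTA and DTT.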 The conditions noted are these: Cy5-CALM1 binding fluorescence, higher = more signal.
For assay [15] the target is unchanged. The assay can be described thus: small molecules binding Ca-loaded calmodulin-1 – biochemical, small-molecule microarray, Cy5-labelled CALM1, plus calcium, artefact control for SMM control-protein annotation, profiling panel (AID 1112).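 Note: score merges spot fluorescence with signal to noise from triplicate slides.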 The conditions noted are these: Cy5-CALM1 binding fluorescence, higher = more signal.
A short description of assay [16]: probe aWnt5a binding to arrayed compounds – biochemical, biotinylated probe, 635/667 nm fluorescence, primary screen (AID 1113).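 Note: score merges 667 nm fluorescence intensity with signal-to-noise per printed feature.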 The conditions noted are these: small-molecule microarray, higher = more signal.
The nature of assay [17]: probe aShh binding to arrayed compounds – biochemical, biotinylated probe, 635/667 nm fluorescence, primary screen (AID 1114).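 Note: probe is biotin-labelled aShh protein from a stem cell growth factor screen; measures binding of labelled protein to compounds printed on the slide; score merges feature fluorescence at 667 nm with signal-to-noise.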 The conditions noted are these: small-molecule microarray, higher = more signal.
The nature of assay [18]: probe aNog binding to arrayed compounds – biochemical, biotinylated probe, 635/667 nm fluorescence, primary screen (AID 1115).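 Note: probe is biotinylated aNog protein used at 0.15 µg/mL for 1 h at 4 C; z-score combines 667 nm fluorescence of each spot with its signal to noise.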 The conditions noted are these: small-molecule microarray, higher = more signal.
For assay [19], the target named is Torsin-1A-interacting protein 1 (Homo sapiens) (UniProt Q5JTV8). As to the kind of experiment: compound microarray binding of lysate hLAP1 – cell lysate, small-molecule microarray, COS7 lysate, 635/667 nm fluorescence, primary screen (AID 1116). The conditions noted are these: 635 nm fluorescence, higher = more signal.
Torsin-1A-interacting protein 1 (Homo sapiens), sequence (Q5JTV8 whole entry, looked up): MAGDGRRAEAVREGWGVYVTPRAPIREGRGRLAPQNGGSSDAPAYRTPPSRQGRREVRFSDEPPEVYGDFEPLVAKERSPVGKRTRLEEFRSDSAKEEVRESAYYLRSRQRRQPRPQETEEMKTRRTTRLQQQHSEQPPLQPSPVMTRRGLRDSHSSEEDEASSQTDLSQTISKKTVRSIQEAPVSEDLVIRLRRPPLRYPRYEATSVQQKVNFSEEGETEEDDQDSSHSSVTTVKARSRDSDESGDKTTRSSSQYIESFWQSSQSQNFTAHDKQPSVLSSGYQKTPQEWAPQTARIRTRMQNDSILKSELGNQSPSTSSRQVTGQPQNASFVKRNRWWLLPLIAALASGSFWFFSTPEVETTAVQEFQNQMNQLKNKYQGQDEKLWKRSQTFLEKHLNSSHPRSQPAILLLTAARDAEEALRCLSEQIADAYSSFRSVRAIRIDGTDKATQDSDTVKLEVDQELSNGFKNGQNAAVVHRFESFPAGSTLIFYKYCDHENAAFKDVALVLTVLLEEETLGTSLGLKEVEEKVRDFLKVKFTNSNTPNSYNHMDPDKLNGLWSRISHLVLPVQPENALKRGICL
For assay [20], the target named is Alpha-bungarotoxin (Bungarus multicinctus) (UniProt P60615). The assay can be described thus: compounds binding labelled alpha-BTX control protein – biochemical, small-molecule microarray, Alexa647 label, 635/667 nm fluorescence, artefact control for SMM control protein annotation, profiling panel (AID 1117). The conditions noted are these: alpha-BTX-A647 binding fluorescence, higher = more signal.
Alpha-bungarotoxin (Bungarus multicinctus), sequence (P60615 whole entry, looked up): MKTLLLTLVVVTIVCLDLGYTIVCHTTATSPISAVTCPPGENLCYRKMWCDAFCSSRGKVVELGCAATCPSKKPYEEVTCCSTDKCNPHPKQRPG

In the case of `CCCNC(=O)[C@@]1(Sc2ccc(C)cc2)CC(=O)N(Cc2cc(C(F)(F)F)cc(C(F)(F)F)c2)[C@@H]1c1ccc(CO)cc1`, the composite z-score in [1] was -0.441; in assay [2], -0.09; in assay [3], 0.738; in [5], 0.0468; in assay [6], -0.365; in assay [7], -0.738. The composite z-score in assay [8] is -0.888; in [9], -1.2; in assay [10], 0.108; in [11] it was 0.156; in assay [13], -0.272; in [14] it was -0.159. In addition, the composite z-score was 0.441 in [15]; -0.0944 in assay [16]; -0.291 in assay [17]; -0.164 in assay [18]; 0.443 in [19]; 0.0468 in assay [20]. For the same molecule, the z-score is -1.58 (inactive) in [4] and -1.83 in assay [12].

With `COC(=O)[C@@]1(Cc2ccc(F)cc2)[C@H]2c3cc(C(=O)N(C)C)n(Cc4ccc(C(F)(F)F)nc4)c3C[C@H]2CN1C(=O)c1ccccc1`, the composite z-score in assay [1] was 1.12; in assay [2], -0.154; in assay [3], -0.252; in assay [5], 0.776; in [6] it was 1.36; in assay [7] it was 0.389. For the same molecule, the composite z-score in [8] is 1.42; in assay [9] it was 0.638; in assay [10], 0.876; in assay [11] it was 1.38; in assay [13], 0.22; in [14], 2.27. Also, the composite z-score in [15] is 0.789; in assay [16], 0.15; in assay [17], 0.25; in assay [18], -0.235; in assay [19], 0.0971; in assay [20], 0.922. The results for the z-score in assay [4] and in assay [12] were -0.622 (inactive) and -2.42, respectively.

Regarding `CCCCC(=C=CC[C@H](O)c1cccc(OCCO)c1)C[C@H](O)c1cc(Cl)cc(Cl)c1O`, the composite z-score in assay [1] was 1.28; in assay [2], -0.152; in assay [3], -0.214; in assay [5] it was 1.27; in assay [6], 0.25; in assay [7], -0.443. The composite z-score in assay [8] was 0.544; in assay [9], 0.0244; in assay [10] it was 0.295; in assay [11], 1.39; in assay [13], -0.0526; in assay [14], 0.154. For the same molecule, the composite z-score is -0.484 in [15]; -0.096 in assay [16]; -0.0626 in assay [17]; 0.422 in assay [18]; 0.839 in assay [19]; 0.645 in assay [20]. The z-score was -0.109 (inactive) in assay [4] and -1.59 in [12].

For the molecule `CC1C2C(CCCO)=CC(C3C(=O)N(C)C(=O)C23)N1Cc1cccc(OC(F)(F)F)c1` (stereo not given), the composite z-score in [1] was found to be 1.47; in assay [2] it was 0.784; in assay [3], 0.44; in assay [5], 0.684; in assay [6] it was 1.3; in [7], 0.0422. Also, the composite z-score in assay [8] is 0.231; in assay [9], -0.124; in assay [10] it was 0.527; in assay [11], 1.47; in [13], 0.101; in [14] it was 1.65. In addition, the composite z-score in [15] turned out to be 0.841; in assay [16], 0.0317; in assay [17], 0.522; in assay [18], 1.64; in [19] it was 1.62; in assay [20], 1.42. Also, the results for the z-score in assay [4] and in assay [12] were -1.06 (inactive) and -0.75, respectively.

As for `O=C1NC(=O)C2C1C=CC(C(O)C(c1ccccc1)c1ccccc1)N2Nc1ccccn1` (stereo not given), the composite z-score in [1] was 0.737; in assay [2], 1.25; in assay [3] it was 1.15; in assay [5], 0.909; in [6] it was -0.145; in assay [7], 0.457. Further, the composite z-score in assay [8] was 0.503; in [9], 0.593; in assay [10], 1.32; in assay [11], -1.31; in assay [13], 0.702; in assay [14] it was -0.67. For the same molecule, the composite z-score was 0.295 in [15]; 0.278 in assay [16]; -0.119 in assay [17]; 0.328 in [18]; 1.63 in [19]; -0.143 in [20]. In addition, the z-score in [4] was 0.864 (inactive); in [12] it was -0.246.

With `COc1ccc([Si](C)(C)[C@@H]2[C@@H](CC(=O)N(CCO)Cc3ccccc3)O[C@]3(C(=O)N(Cc4cccc(I)c4)c4ccccc43)[C@H]2C)cc1`, the composite z-score in assay [1] was 0.824; in assay [2] it was -0.0248; in [3], 0.337; in [5], 1.45; in assay [6] it was 0.766; in assay [7] it was 0.661. The composite z-score in [8] came out at 1.42; in assay [9] it was 1.34; in assay [10] it was 0.963; in assay [11], 1.28; in assay [13], 0.741; in [14], 2.83. The composite z-score is 1.21 in [15]; -0.0425 in assay [16]; 0.564 in assay [17]; 0.0051 in assay [18]; 0.319 in assay [19]; 0.855 in [20]. Further, the results for the z-score in [4] and in assay [12] were -0.847 (inactive) and -3.82, respectively.

The values above are taken from PubChem BioAssay.
